These results are taken from PubChem BioAssay AID687 (PCMD, 2007).

SMILES strings stand for the structures. Hit rate of the full screen: of about 33,000 compounds, about 95 (0.3%) were called active. The sample as a whole holds a higher share of actives than the screen did. A number with no mark means an inactive call.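 The calls were made as follows: active = inhibition above 40% in the primary screen; inactive = the rest.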

Broadly, the inhibition is the relative decrease from the control value, in per cent.

Sequence of Coagulation factor XI (Homo sapiens) (P03951 19-387 limits assumed): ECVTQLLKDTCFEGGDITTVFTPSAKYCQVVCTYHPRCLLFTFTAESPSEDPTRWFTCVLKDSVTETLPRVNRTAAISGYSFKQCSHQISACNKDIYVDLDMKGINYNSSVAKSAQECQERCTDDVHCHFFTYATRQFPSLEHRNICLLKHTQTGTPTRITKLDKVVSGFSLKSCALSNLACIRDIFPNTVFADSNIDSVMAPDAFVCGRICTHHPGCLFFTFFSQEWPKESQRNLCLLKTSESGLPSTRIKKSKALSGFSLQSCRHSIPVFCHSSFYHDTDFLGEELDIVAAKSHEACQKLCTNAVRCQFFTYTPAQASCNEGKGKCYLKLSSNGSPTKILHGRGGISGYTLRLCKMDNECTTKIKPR
Sequence of Coagulation factor XI (Homo sapiens) (P03951 388-625 limits assumed): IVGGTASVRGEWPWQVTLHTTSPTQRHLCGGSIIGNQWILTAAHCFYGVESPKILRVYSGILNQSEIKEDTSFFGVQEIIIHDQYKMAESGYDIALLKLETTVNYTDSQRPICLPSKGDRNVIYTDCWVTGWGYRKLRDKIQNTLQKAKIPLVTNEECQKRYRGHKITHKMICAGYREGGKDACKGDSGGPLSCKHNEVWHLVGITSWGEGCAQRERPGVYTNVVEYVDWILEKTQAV

This assay concerns the target Coagulation factor XI (Homo sapiens) (UniProt P03951). The experiment in a line: human FXIa protease inhibitors, primary screen, biochemical, single compound per well (AID 687).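 Also: 0% = enzyme without compound and 100% = blank wells lacking enzyme.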 The following applies: purified human FXIa, fluorogenic AMC substrate cleavage; at 10 µM; hits give high values.
With `O=C(NCc1ccccc1)[C@@H]1CSC2c3ccccc3C(=O)N21` (stereo partly specified), the inhibition was -6.84%. With `CCCNC(=O)NCc1ccc(N2CCCC2=O)cc1`, the inhibition was -4.89%. The figure for `CCOc1ccc(S(=O)(=O)N2CCCCCC2)c2ccccc12` is -9.47%; for `CC(CN1CCOCC1)c1ccccc1` (stereo unspecified) it is 7.1%.

In the case of `O=C(O)c1cc2ccccc2c(=O)s1`, the inhibition is 3.97%. With `CCOC(=O)c1cc2ccccc2nc1C`, the inhibition is -0.46%.

As for `COC(=O)c1cccc(-n2[nH]nnc2=S)c1`, the inhibition is 8.73%.

`O=C1C=C(NCCNc2c(F)c(F)c(CO)c(F)c2F)CCC1`: the inhibition was -9.07%. The figure for `COc1ccc(-c2nnc(SCC(=O)c3ccc4c(c3)OCCO4)o2)cc1` is -2.7%. Consider `O=C(NCc1ccco1)C1(c2ccc(Cl)cc2)CCCC1`, for which the inhibition was -4.42%.

`Cc1cc(C(F)(F)F)n2ncc(-c3ccccc3)c2n1`: the inhibition was -2.08%. Consider `COc1ccc(C(=O)NNC(=O)c2cnccn2)cc1[N+](=O)[O-]`, for which the inhibition was -1.41%. The figure for `COC(=O)C1CCN(CC(N)=O)CC1` is -11.2%. For `O=C(Nc1ccc(Sc2ccc(Br)cc2)cc1)c1ccco1`, the inhibition was 5.67%. For `O=P(c1ccc2c(c1)OCCO2)(N1CCOCC1)N1CCOCC1`, the inhibition was 2.3%. The result for `O=C(c1ccco1)N1CCN(C(=O)C2CCCN(S(=O)(=O)c3cccc4nsnc34)C2)CC1` (stereo unspecified) reads -6.85%; that for `CCOC(=O)c1ccccc1NS(=O)(=O)c1ccc(OC)cc1`, -1.8%; that for `O=c1[nH][nH]c(C(F)(F)F)c1C=NCc1ccccc1Cl`, -12.4%. The figure for `Cc1ccc(CNC(=O)CCNS(=O)(=O)c2cccc3nonc23)cc1` is -10.4%; for `Cc1cc(C)n(-c2nnc(C)n2NC(=O)c2cccc(Cl)c2)n1` it is -1.74%; for `CSc1ccccc1NC(=O)c1cc(C2CC2)on1` it is 5.92%. On to `Cc1cc(C)cc(OCc2nnc(SCC(=O)OC3CCCCC3)o2)c1`, for which the inhibition is 2.82%. On to `CC(NC(=O)Nc1ccccc1)c1ccccc1` (stereo unspecified), for which the inhibition is -3.02%. On to `COC(C)(C)[C@]12CC(O)(C(C)C)ON1[C@H]1CCCCC1N2O` (stereo partly specified), for which the inhibition was 0.57%. The figure for `Cc1ccc(S(=O)(=O)N2CCN(Cc3cccc(C)c3O)CC2)cc1` is -1.32%. On to `O=C(NCc1ccc2c(c1)OCO2)C12CC3CC(CC(C3)C1)C2`, for which the inhibition was -3.87%. As for `O=c1c2ccccc2nc2n1C1(CCCCC1)Cc1ccccc1-2`, the inhibition was -5.48%. The figure for `COc1ccc2oc(=O)c(C(=O)N3CCCc4ccccc43)cc2c1` is 2.52%; for `CC(C)(C)c1cc(=O)n2c(nc3ccccc32)[nH]1` it is 2.42%. Turning to `O=c1nc(N2CCOCC2)nc2n1CCO2`, the inhibition was 0.16%.

On to `COc1cc2c(cc1OC)C(C(C)C)=NC(C)(C)C2`, for which the inhibition was 2.2%. The result for `CCOC(=O)C1=C(CSc2nccn2C)NC(=O)NC1c1ccc(OC)cc1` (stereo unspecified) reads -6.24%; that for `COc1ccc(CCN(C)CCN2C(=O)c3ccccc3C2=O)cc1OC`, -0.63%. The figure for `CC(=O)Nc1ccccc1OC(=O)N1CCOCC1` is -4.74%; for `COc1ccccc1CNS(=O)(=O)c1ccc(C)cc1` it is -5.43%. The result for `CCCCN1C(=O)CC(N2CCOCC2)C1=O` (stereo unspecified) reads 4.69%; that for `C=C(C)CNC(=S)/N=c1\scc(C)n1CC`, -6.03%.

For the molecule `Cc1cc(C)nc(N2C(=O)CC(Cc3ccccc3)C2=O)n1` (stereo unspecified), the inhibition was -0.09%. In the case of `CCC(=O)NC(Nc1nc2ccc(C)cc2s1)(C(=O)OC)C(F)(F)F` (stereo unspecified), the inhibition is 0.39%. `O=C(CCN1C(=O)c2ccccc2C1=O)Nc1cccc(F)c1`: the inhibition was 21.9%. The result for `CCOc1ccc(-c2nc(C)sc2CC(=O)O)cc1` reads -1.47%.
